# Source: PubChem BioAssay (EPA / NIEHS)
# Values joined by “and” are separate entries in the source; they are usually repeats but may differ in a detail not shown here. Equal values may be shown once. Results filed as inconclusive are left out. The source holds several records for some structures; these can differ, active in one and inactive in another. Active and inactive are the calls of the source. How the source made its calls, unless noted: active means hit-call score of the fitted dose curve at least 0.9, where 1 is the maximum; inactive means score below 0.9.
# Columns and labels:
# [1] = molecular target: Estrogen receptor (Homo sapiens) (UniProt P03372); experiment: CCTE_Deisenroth_AIME_384WELL_LUC_Shift: CCTE's 384-well Estrogen Receptor Transactivation Assay with AIME metabolic competence data shift (ERTA luciferase; difference in metabolism positive and negative), Deisenroth Lab (AID 2284041);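 further: shift is response with S9 minus without S9 so positive means metabolism raised ER signal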
# Estrogen receptor (Homo sapiens), sequence (P03372 whole entry, looked up): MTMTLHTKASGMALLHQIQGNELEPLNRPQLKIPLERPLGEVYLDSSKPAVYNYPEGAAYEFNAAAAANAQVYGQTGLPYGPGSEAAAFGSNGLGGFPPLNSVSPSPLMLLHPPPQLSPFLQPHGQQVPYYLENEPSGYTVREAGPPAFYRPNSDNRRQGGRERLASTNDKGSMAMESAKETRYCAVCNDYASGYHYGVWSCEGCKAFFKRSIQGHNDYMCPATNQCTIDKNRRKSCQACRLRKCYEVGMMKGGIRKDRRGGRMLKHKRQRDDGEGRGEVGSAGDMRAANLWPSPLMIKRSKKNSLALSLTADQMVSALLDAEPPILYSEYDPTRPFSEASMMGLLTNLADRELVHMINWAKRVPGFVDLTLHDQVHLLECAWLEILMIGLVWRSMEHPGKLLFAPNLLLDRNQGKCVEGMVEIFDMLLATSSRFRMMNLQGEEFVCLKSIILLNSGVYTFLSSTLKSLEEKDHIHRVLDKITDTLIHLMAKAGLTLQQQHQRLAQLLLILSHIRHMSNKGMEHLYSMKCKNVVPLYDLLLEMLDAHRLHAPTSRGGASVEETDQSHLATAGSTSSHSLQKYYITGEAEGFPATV
# Summary of the method: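 Here, parent compounds undergo 2 h phase I metabolism by PB/BNF-induced rat S9 before 24 h transactivation in VM7Luc4E2 cells; the curve models S9-positive minus S9-negative response over a 10-point series.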
# [2] = CCTE_Shafer_MEA_dev_burst_rate: CCTE's Neural Network Formation Assay for Burst Rate, Shafer Lab (AID 2284042);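 on AC50: potency for loss of burst rate below DMSO control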
# Summary of the method: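 Developmental network assay measuring how 12-day exposure of rat cortical neuron cultures alters bursting on extracellular MEA recordings. Values are AUC of well-mean burst rate across four recording days, relative to DMSO vehicle.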
# [3] = CCTE_Shafer_MEA_dev_bursting_electrodes_number: CCTE's Neural Network Formation Assay for Number of Bursting Electrodes, Shafer Lab (AID 2284043; active means hit-call score of the fitted dose curve at least 0.9, where 1 is the maximum;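 on AC50: potency is for loss of bursting electrodes relative to DMSO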)
# Summary of the method: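 Counted: electrodes with burst rate ≥1 per 2 min in each well. Cells: primary rat cortex, 1.5 x 10^5/well, on 16-electrode MEA wells. Exposure: DIV 0–12, compound renewed DIV 5 and 9. Recording days 5, 7, 9, 12; AUC vs DMSO baseline.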
# [4] = CCTE_Shafer_MEA_dev_per_burst_interspike_interval: CCTE's Neural Network Formation Assay for Burst Interspike Interval, Shafer Lab (AID 2284044);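 further: mean spike spacing inside bursts as AUC over recordings on days 5 7 9 12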;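 on AC50: potency for a decrease of within-burst interspike interval below DMSO level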
# Summary of the method: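 Primary rat cortical neurons on 48-well MEA plates, exposed from day 0 through day 12, treatment renewed at DIV 5 and 9. Within-burst interspike interval recorded days 5, 7, 9, 12, well-averaged, summarised as AUC; negative fit versus DMSO.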
# [5] = CCTE_Shafer_MEA_dev_burst_duration_mean: CCTE's Neural Network Formation Assay for Mean Burst Duration, Shafer Lab (AID 2284045);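 on AC50: curve fitted for loss meaning shorter burst duration than DMSO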
# Summary of the method: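 Network-formation assay in primary rat cortical neurons; treatment spans twelve days of development. Mean burst duration per well is integrated by trapezoidal AUC and fitted in the loss-of-signal direction against DMSO baseline.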
# [6] = CCTE_Shafer_MEA_dev_interburst_interval_mean: CCTE's Neural Network Formation Assay for Mean Interburst Interval, Shafer Lab (AID 2284046);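 further: well-mean interburst interval of bursting electrodes as AUC over four recording days; curve fitted for decrease in interburst interval relative to DMSO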
# Summary of the method: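 Network formation assay in primary rat cortical cultures, exposed from DIV 0 to 12. Mean interburst interval per well, integrated as AUC over four recordings.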
# [7] = CCTE_Shafer_MEA_dev_inter_network_spike_interval_mean: CCTE's Neural Network Formation Assay for Mean Inter-network Spike Interval, Shafer Lab (AID 2284047);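 on AC50: potency for a decrease in mean inter-network spike interval below DMSO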
# Summary of the method: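 Compound was given at plating to primary rat cortical neurons and renewed with full medium changes on DIV 5 and 9. Extracellular activity was recorded on days 5, 7, 9, 12; AUC values were fitted for loss relative to DMSO control.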
# [8] = CCTE_Shafer_MEA_dev_network_spike_number: CCTE's Neural Network Formation Assay for Number of Network Spikes, Shafer Lab (AID 2284048);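 further: synchronized bursts across electrodes counted on days 5 7 9 12 and integrated as AUC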;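 on AC50: fit as a loss of signal meaning fewer network spikes than DMSO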
# Summary of the method: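 Extracellular recordings from 16-electrode wells track network formation in rat cortical cultures under continuous treatment from plating. The endpoint is network spike number, expressed as AUC across DIV 5–12 relative to DMSO vehicle.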
# [9] = CCTE_Shafer_MEA_dev_network_spike_peak: CCTE's Neural Network Formation Assay for Mean Number of Electrodes in Network Spike, Shafer Lab (AID 2284049);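 on AC50: fitted for loss of signal meaning fewer electrodes in network spikes than DMSO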
# Summary of the method: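 Continuous 12-day exposure of rat cortical cultures, starting at plating, on MEA plates. Endpoint: electrodes participating in network-spike peaks, AUC across DIV 5–12, DMSO as negative control.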
# DIO2 (gene 1734) = experiment: CCTE_GLTED_hDIO2: CCTE's human Deiodinase 2 (DIO2) Inhibition Assay, Great Lakes Toxicology and Ecology Division (GLTED) Lab (AID 2284050; active means hit-call score of the fitted dose curve at least 0.9, where 1 is the maximum)
# Summary of the method: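 Inhibition is judged by reduced iodide release: uninhibited human DIO2 frees iodide from substrate over 3 h, measured afterward by Sandell-Kolthoff colorimetry. Iodinated chemicals or nitrite, iron and thiocyanate may interfere.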
compound,measurement,setting,value
CC1(C)C(C=C(Cl)Cl)C1C(=O)OC(C#N)c1cccc(Oc2ccccc2)c1 (stereo not drawn),outcome,[1],inactive
same,AC50,[2],3.77 µM (active)
same,outcome,[2],inactive
same,AC50,[3],6.24 µM (active)
same,outcome,[3],inactive
same,outcome,[4],inactive
same,outcome,[5],inactive
same,AC50,[6],3.49 µM (active)
same,outcome,[6],inactive
same,outcome,[7],inactive
same,AC50,[8],2.98 µM (active)
same,outcome,[8],inactive
same,AC50,[9],11.4 µM (active)
same,outcome,[9],inactive
O=C1C2CC=CCC2C(=O)N1SC(Cl)(Cl)Cl (stereo not drawn),outcome,[2],inactive
same,AC50,[3],9.85 µM (active) and 1.97 µM (active)
same,AC50,[4],16.2 µM (active)
same,outcome,[4],inactive
same,outcome,[5],inactive
same,AC50,[6],9.95 µM (active)
same,outcome,[6],inactive
same,outcome,[7],inactive
same,outcome,[8],inactive
same,AC50,[9],9.85 µM (active) and 16.2 µM (active)
O=C(Nc1ccccc1-c1ccc(Cl)cc1)c1cccnc1Cl,outcome,[1],inactive
same,AC50,[2],4.18 µM (active) and 3.1 nM (active)
same,outcome,[2],inactive
same,AC50,[3],7.09 µM (active)
same,outcome,[3],inactive
same,AC50,[4],5.35 µM (active)
same,outcome,[4],inactive
same,outcome,[5],inactive
same,AC50,[6],2.59 µM (active)
same,outcome,[6],inactive
same,AC50,[7],0.01 µM (active)
same,outcome,[7],inactive
same,outcome,[8],inactive
same,AC50,[9],9.92 µM (active)
same,outcome,[9],inactive
Cc1c(COC(=O)[C@@H]2[C@H](/C=C(\Cl)C(F)(F)F)C2(C)C)cccc1-c1ccccc1,AC50,[2],768 nM (active) and 2.7 µM (active)
same,AC50,[3],1.56 µM (active) and 1.65 µM (active)
same,AC50,[4],3.23 µM (active) and 3.43 µM (active)
same,AC50,[5],2.29 µM (active) and 1.75 µM (active)
same,AC50,[6],2.8 µM (active) and 2.26 µM (active)
same,AC50,[7],2.3 µM (active)
same,outcome,[7],inactive
same,AC50,[8],91.2 nM (active) and 495 nM (active)
same,AC50,[9],1.51 µM (active) and 1.19 µM (active)
COC(=O)N(C(=O)N1CO[C@@]2(C(=O)OC)Cc3cc(Cl)ccc3C2=N1)c1ccc(OC(F)(F)F)cc1,outcome,[1],inactive
same,outcome,[2],inactive
same,AC50,[3],15 µM (active)
same,outcome,[4],inactive
same,outcome,[5],inactive
same,outcome,[6],inactive
same,outcome,[7],inactive
same,outcome,[8],inactive
same,AC50,[9],25.9 µM (active)
CCNC(=O)NC(=O)C(C#N)=NOC,outcome,[2],inactive
same,outcome,[3],inactive
same,outcome,[4],inactive
same,outcome,[5],inactive
same,outcome,[6],inactive
same,outcome,[7],inactive
same,outcome,[8],inactive
same,outcome,[9],inactive
CC(C)=CC1C(C(=O)OCc2coc(Cc3ccccc3)c2)C1(C)C (stereo not drawn),outcome,[2],inactive
same,outcome,[3],inactive
same,outcome,[4],inactive
same,outcome,[5],inactive
same,outcome,[6],inactive
same,outcome,[7],inactive
same,outcome,[8],inactive
same,outcome,[9],inactive
same,AC50,DIO2 (gene 1734),38.5 µM (active)
CCOP(=O)(OCC)Oc1nc(Cl)c(Cl)cc1Cl,outcome,[1],inactive
same,outcome,[2],inactive
same,AC50,[3],852 nM (active) and 6.59 µM (active)
same,outcome,[4],inactive
same,outcome,[5],inactive
same,outcome,[6],inactive
same,outcome,[7],inactive
same,AC50,[8],2.98 µM (active)
same,outcome,[8],inactive
same,AC50,[9],3.32 µM (active) and 9.79 µM (active)
same,outcome,[9],inactive
OC(c1ccc(Cl)cc1)(c1ccc(Cl)cc1)C(Cl)(Cl)Cl,AC50,DIO2 (gene 1734),76.4 µM (active)
COP(=S)(OC)Oc1ccc([N+](=O)[O-])c(C)c1,outcome,[1],inactive
same,outcome,[2],inactive
same,outcome,[3],inactive
same,outcome,[4],inactive
same,outcome,[5],inactive
same,outcome,[6],inactive
same,outcome,[7],inactive
same,outcome,[8],inactive
same,outcome,[9],inactive
Cc1nc(N(C)C)nc(OC(=O)N(C)C)c1C,AC50,DIO2 (gene 1734),44.6 µM (active)
CN/C(=N\[N+](=O)[O-])NCc1cnc(Cl)s1,outcome,[2],inactive
same,outcome,[3],inactive
same,outcome,[4],inactive
same,outcome,[5],inactive
same,outcome,[6],inactive
same,outcome,[7],inactive
same,outcome,[8],inactive
same,outcome,[9],inactive
COP(=S)(OC)SCn1nnc2ccccc2c1=O,outcome,[1],inactive
same,outcome,[2],inactive
same,outcome,[3],inactive
same,outcome,[4],inactive
same,outcome,[5],inactive
same,outcome,[6],inactive
same,outcome,[7],inactive
same,outcome,[8],inactive
same,AC50,[9],15 µM (active)
